# In PubChem BioAssay (NCATS):
# Results filed as inconclusive are left out. Calls of active or inactive are those of the source. Unless noted, calls follow the shape of the full dose curve.
# System: not listed separately
# Test: Primary qHTS to identify inhibitors of SARS-CoV-2 cell entry (AID 1645846); also: nearly all actives have a fitted effect of over 45% in size
# Details: SARS-CoV-2 pseudovirus cell entry assay, luminescence; activity change, negative = inhibition: at 57.1 µM (top of the series) unless noted
# How it was run: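 Inhibition of spike-mediated entry was scored in human ACE2-transfected Expi293F cells. Particles were MLV-pseudotyped with Wuhan-Hu-1 S carrying a 19-aa C-terminal deletion; signal was luciferase after two days, scaled between spike PP and fusion-protein-free PP.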
SMILES,"activity change, negative = inhibition [%]",outcome
CC(C)C[C@H](NC(=O)CNC(=O)c1cc(Cl)ccc1Cl)B1OC(=O)C(CC(=O)O)(CC(=O)O)O1,-97.4,–
Cc1cc(-c2ccc(N=Nc3ccc4c(S(=O)(=O)O)cc(S(=O)(=O)O)c(N)c4c3O)c(C)c2)ccc1N=Nc1ccc2c(S(=O)(=O)O)cc(S(=O)(=O)O)c(N)c2c1O,-2.58,–
CC(=O)OC1CC(OC2C(O)CC(OC3C(O)CC(OC4CCC5(C)C(CCC6C5CCC5(C)C(C7=CC(=O)OC7)CCC65O)C4)OC3C)OC2C)OC(C)C1O (centres undefined),-96.7,–
Nc1nc(NC2CC2)c2ncn([C@H]3C=C[C@@H](CO)C3)c2n1,–,inactive
CNC(C)C(O)c1ccccc1 (centres undefined),-30.3,–
C(=C\c1ccncc1)/c1ccccc1,–,inactive; activator; fitted 1.4125 uM [at 114 µM]

# Molecular target: Glutathione peroxidase 1 (Homo sapiens) (UniProt P07203)
# Sequence (P07203 whole entry, looked up): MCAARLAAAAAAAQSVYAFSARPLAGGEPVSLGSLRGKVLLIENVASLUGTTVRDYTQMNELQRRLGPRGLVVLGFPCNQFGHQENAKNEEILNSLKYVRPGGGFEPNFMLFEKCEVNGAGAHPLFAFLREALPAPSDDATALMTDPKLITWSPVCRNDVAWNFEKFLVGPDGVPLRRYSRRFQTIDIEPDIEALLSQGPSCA
# Test: Primary qHTS Assay for Inhibitors of Recombinant Selenoprotein Glutathione Peroxidase 1 (GPX1) (AID 1845191; active = well fitted inhibition curve with a large enough effect; also: nearly all actives have a fitted effect of over 65% in size; as to activity, negative = inhibition: % is scaled to controls: 0 for no effect and ±100 for the full control effect)
# Details: recombinant GPX1, GR-coupled NADPH fluorescence, 15 min; series mostly up to 48.8 µM; activity, negative = inhibition: at the top concentration
# How it was run: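 GR-coupled readout: NADPH consumption tracked by fluorescence, ex 340/em 450 nm, at t=0 and after 15 min at RT. Final mix 10 nM GPX1, 1 mM GSH, 0.5 mM CHP, 0.5 mM NADPH, 100 nM GR, 0.01% BSA, following 30 min enzyme–compound preincubation.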
SMILES,outcome,"activity, negative = inhibition"
C[C@@]12CCCCC[C@@H](Cc3ccc(O)cc31)[C@H]2N,inactive,–
NCCS[As](SCCN)c1ccc(Nc2nc(N)nc(N)n2)cc1,–,-18.7% (inactive)
CNC(C)C(O)c1ccccc1 (centres undefined),inactive,–
